Measured values reported in PMC5540273 (PLoS ONE, 2017).

System: SgK110
Details: concentration: 1 μM, replicates: in singlicate; n = 1
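Further: KINOMEscan kinase panel screen.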

Question: For `Cl.c1ccc(-c2n[nH]cc2-c2ccnc(-c3ccc(CN4CCOCC4)cc3)c2)nc1` [GW776245], which “%Inh” value is on record?
Answer: Its value is 0%.

Question: How did the “%Inh” value turn out when `Cc1nnc(-c2ccc3occ(-c4ccc(S(C)=O)cc4)c3c2)[nH]1` (stereo not drawn) was run?
Answer: Its value is 0%.

Question: How did the “%Inh” value turn out when `Cn1ccc2ncnc(Oc3ccc(Nc4nc5ccccc5[nH]4)cc3)c21` was run?
Answer: The value was 0%.

Question: Which “%Inh” value does the source give for `COc1cc2ncn(-c3cc(OCC4CCCO4)c(C(N)=O)s3)c2cc1OC` (stereo not drawn) [GSK204607] here?
Answer: Its value is 0%.

Question: How did the “%Inh” value turn out when `Cc1cccc(-c2nc(-c3ccc(S(C)(=O)=O)cc3)sc2-c2ccnc(NCCc3ccccc3)c2)c1` was run?
Answer: Its value is 9%.

Question: With `COC(=O)c1c(-c2ccccc2)c2cc(C(=O)O)ccc2c(=O)n1Cc1ccccc1` as the molecule, how does the “%Inh” value read?
Answer: Its value is 14%.

Question: `Cl.Oc1ccc(-c2nc(-c3ccccc3)[nH]c2-c2ccncc2)cc1` [SB-428218] was tested. Which “%Inh” value did it give?
Answer: The value was 0%.

Question: How did the “%Inh” value turn out when `CC(=O)Nc1nc2cnc(Nc3cc(NC(=O)c4cccc(CCC#N)c4)ccc3C)nc2s1` was run?
Answer: Its value is 13%.

Question: With `O=C(Nc1n[nH]c2nc(-c3nccs3)c(Br)cc12)C1CCCC1` [SB-742609] as the molecule, how does the “%Inh” value read?
Answer: The value was 0%.

Question: For `CCn1c(-c2ccccn2)nc2cnccc21` [SB-736398], which “%Inh” value is on record?
Answer: The value was 15%.

Question: With `NC(=O)c1nnc2ccccc2c1N` as the molecule, how does the “%Inh” value read?
Answer: The value was 0%.

Question: Which “%Inh” value does the source give for `COc1ccc(Nc2nccc(NCCNC(=O)Nc3ccccc3F)n2)cc1` [GSK1379901] here?
Answer: Its value is 0%.

Question: With `Cc1cc(N2Cc3ccccc3C2)nc(Nc2ccc(S(=O)(=O)N3CCOCC3)cc2)n1.Cl` [GSK1669917] as the molecule, how does the “%Inh” value read?
Answer: Its value is 0%.

Question: `CC1=C(C(=O)Nc2cc3cn[nH]c3cc2F)C(c2ccc(C(F)(F)F)cc2)CC(=O)N1` (stereo not drawn) [GSK429286] was tested. Which “%Inh” value did it give?
Answer: Its value is 0%.

Question: For `COC(=O)c1c(-c2ccccc2)c2cc(OC)ccc2c(=O)n1Cc1ccccc1`, which “%Inh” value is on record?
Answer: Its value is 0%.

Question: How did the “%Inh” value turn out when `O=C(O)COc1ncnc2cc(-c3ccc4[nH]ncc4c3)sc12` was run?
Answer: Its value is 0%.

Question: Which “%Inh” value does the source give for `Nc1nc(-c2nccs2)c(-c2ccnc3ccccc23)s1` [GW693542] here?
Answer: The value was 13%.

Question: How did the “%Inh” value turn out when `Cn1cncc1-c1ccc2ncnc(Nc3ccc(OCc4ccccc4)cc3)c2c1` [GW320571] was run?
Answer: The value was 0%.

Question: `O=C(Nc1ccc2c(c1)OCO2)NC1CCN(c2ccnc(Nc3ccc(F)cc3)n2)C1` (stereo not drawn) [GSK1379724] was tested. Which “%Inh” value did it give?
Answer: Its value is 14%.

Question: `Cc1ccccc1-n1cnc2c(N)ncnc21` [SKF-97510] was tested. Which “%Inh” value did it give?
Answer: Its value is 0%.

Question: Which “%Inh” value does the source give for `Cn1ccc2ncnc(Oc3ccc(NC(=O)Nc4ccccc4)cc3)c21` here?
Answer: The value was 2%.

Question: `O=C1NC(=O)C(N2CCc3ccccc32)=C1c1ccccc1Cl` [SB-373598] was tested. Which “%Inh” value did it give?
Answer: The value was 0%.

Question: With `O=C(Nc1ccccc1)Nc1cccc(Oc2ccc3nccn3n2)c1` as the molecule, how does the “%Inh” value read?
Answer: Its value is 40%.

Question: How did the “%Inh” value turn out when `Nc1ncnc2[nH]c(-c3ccccc3)nc12` [AH5015] was run?
Answer: The value was 0%.

Question: How did the “%Inh” value turn out when `CS(=O)(=O)c1ccc(-c2c(-c3ncn[nH]3)sc(N3CCOCC3)c2C#N)cc1` was run?
Answer: The value was 15%.

Question: For `Cc1c(O)cccc1Nc1ccnc2ccc(C(F)(F)F)cc12.Cl` [GW466413], which “%Inh” value is on record?
Answer: The value was 0%.

Question: With `CS(=O)(=O)c1ccc(-c2nc3n(c2-c2ccncc2)CCC3)cc1` [SKF-105942] as the molecule, how does the “%Inh” value read?
Answer: Its value is 0%.

Question: `Cc1cc(NCC(c2ccccc2)c2ccccc2)nc(NCc2ccc(C(F)(F)F)cc2)n1` [GW497681] was tested. Which “%Inh” value did it give?
Answer: The value was 0%.

Question: `Cl.NC(=O)c1cccc(Nc2nccc(Nc3ccc(Oc4cccc(Cl)c4)c(Cl)c3)n2)c1` [GW659008] was tested. Which “%Inh” value did it give?
Answer: Its value is 0%.

Question: `CC(C)(C)c1ccc(C(=O)Nc2cn3cc(Cl)ccc3n2)cc1` was tested. Which “%Inh” value did it give?
Answer: Its value is 0%.

Question: Which “%Inh” value does the source give for `O=c1cc(N2CCOCC2)nc2n(Cc3cccc(Cl)c3Cl)ccn12` [GSK2286295] here?
Answer: Its value is 0%.

Question: Which “%Inh” value does the source give for `CCCc1ccc(S(=O)(=O)NC2CCN(c3ccnc(Nc4ccc(F)cc4)n3)C2)cc1` (stereo not drawn) [GSK1379715] here?
Answer: The value was 34%.

Question: How did the “%Inh” value turn out when `O=S(=O)(c1ccc(-c2ccnc3[nH]ccc23)cc1)N1CCCC1` [GSK846226] was run?
Answer: Its value is 0%.

Question: How did the “%Inh” value turn out when `COc1ccc(C2=C(Nc3cccc(C(=O)O)c3)C(=O)NC2=O)cc1` [SB-390765] was run?
Answer: The value was 0%.

System: T1, TAK1
T1 construct: gene MAP3K7
Details: concentration: 1 μM, replicates: in singlicate; n = 1

Question: Which “%Inh” value does the source give for `Cl.c1ccc(-c2n[nH]cc2-c2ccnc(-c3ccc(CN4CCOCC4)cc3)c2)nc1` [GW776245] here?
Answer: Its value is 0%.

Question: For `Cc1nnc(-c2ccc3occ(-c4ccc(S(C)=O)cc4)c3c2)[nH]1` (stereo not drawn), which “%Inh” value is on record?
Answer: Its value is 7%.

Question: `Cn1ccc2ncnc(Oc3ccc(Nc4nc5ccccc5[nH]4)cc3)c21` was tested. Which “%Inh” value did it give?
Answer: Its value is 0%.

Question: How did the “%Inh” value turn out when `COc1cc2ncn(-c3cc(OCC4CCCO4)c(C(N)=O)s3)c2cc1OC` (stereo not drawn) [GSK204607] was run?
Answer: The value was 18%.

Question: Which “%Inh” value does the source give for `Cc1cccc(-c2nc(-c3ccc(S(C)(=O)=O)cc3)sc2-c2ccnc(NCCc3ccccc3)c2)c1` here?
Answer: The value was 0%.

Question: Which “%Inh” value does the source give for `COC(=O)c1c(-c2ccccc2)c2cc(C(=O)O)ccc2c(=O)n1Cc1ccccc1` here?
Answer: The value was 0%.

Question: With `Cl.Oc1ccc(-c2nc(-c3ccccc3)[nH]c2-c2ccncc2)cc1` [SB-428218] as the molecule, how does the “%Inh” value read?
Answer: Its value is 0%.

Question: For `CC(=O)Nc1nc2cnc(Nc3cc(NC(=O)c4cccc(CCC#N)c4)ccc3C)nc2s1`, which “%Inh” value is on record?
Answer: The value was 42%.

Question: For `CSc1nn2c(=O)cc(N3CCOCC3)nc2n1Cc1cccc(C(F)(F)F)c1C` [GSK2363608], which “%Inh” value is on record?
Answer: Its value is 0%.

Question: Which “%Inh” value does the source give for `O=C(Nc1n[nH]c2nc(-c3nccs3)c(Br)cc12)C1CCCC1` [SB-742609] here?
Answer: The value was 0%.

Question: Which “%Inh” value does the source give for `CCn1c(-c2ccccn2)nc2cnccc21` [SB-736398] here?
Answer: Its value is 0%.

Question: For `NC(=O)c1nnc2ccccc2c1N`, which “%Inh” value is on record?
Answer: Its value is 19%.

Question: For `COc1ccc(Nc2nccc(NCCNC(=O)Nc3ccccc3F)n2)cc1` [GSK1379901], which “%Inh” value is on record?
Answer: The value was 0%.

Question: How did the “%Inh” value turn out when `Cc1cc(N2Cc3ccccc3C2)nc(Nc2ccc(S(=O)(=O)N3CCOCC3)cc2)n1.Cl` [GSK1669917] was run?
Answer: The value was 0%.

Question: For `CC1=C(C(=O)Nc2cc3cn[nH]c3cc2F)C(c2ccc(C(F)(F)F)cc2)CC(=O)N1` (stereo not drawn) [GSK429286], which “%Inh” value is on record?
Answer: The value was 0%.

Question: How did the “%Inh” value turn out when `COC(=O)c1c(-c2ccccc2)c2cc(OC)ccc2c(=O)n1Cc1ccccc1` was run?
Answer: Its value is 19%.

Question: Which “%Inh” value does the source give for `O=C(O)COc1ncnc2cc(-c3ccc4[nH]ncc4c3)sc12` here?
Answer: The value was 28%.

Question: For `Nc1nc(-c2nccs2)c(-c2ccnc3ccccc23)s1` [GW693542], which “%Inh” value is on record?
Answer: The value was 0%.

Question: How did the “%Inh” value turn out when `Cn1cncc1-c1ccc2ncnc(Nc3ccc(OCc4ccccc4)cc3)c2c1` [GW320571] was run?
Answer: The value was 0%.

Question: With `O=C(Nc1ccc2c(c1)OCO2)NC1CCN(c2ccnc(Nc3ccc(F)cc3)n2)C1` (stereo not drawn) [GSK1379724] as the molecule, how does the “%Inh” value read?
Answer: Its value is 0%.

Question: For `Cc1ccccc1-n1cnc2c(N)ncnc21` [SKF-97510], which “%Inh” value is on record?
Answer: Its value is 0%.

Question: How did the “%Inh” value turn out when `Cn1ccc2ncnc(Oc3ccc(NC(=O)Nc4ccccc4)cc3)c21` was run?
Answer: The value was 4%.

Question: How did the “%Inh” value turn out when `O=C1NC(=O)C(N2CCc3ccccc32)=C1c1ccccc1Cl` [SB-373598] was run?
Answer: Its value is 7%.

Question: For `O=C(Nc1ccccc1)Nc1cccc(Oc2ccc3nccn3n2)c1`, which “%Inh” value is on record?
Answer: The value was 0%.

Question: With `Nc1ncnc2[nH]c(-c3ccccc3)nc12` [AH5015] as the molecule, how does the “%Inh” value read?
Answer: Its value is 0%.

Question: For `CS(=O)(=O)c1ccc(-c2c(-c3ncn[nH]3)sc(N3CCOCC3)c2C#N)cc1`, which “%Inh” value is on record?
Answer: The value was 33%.

Question: `Cc1c(O)cccc1Nc1ccnc2ccc(C(F)(F)F)cc12.Cl` [GW466413] was tested. Which “%Inh” value did it give?
Answer: The value was 0%.

Question: With `CS(=O)(=O)c1ccc(-c2nc3n(c2-c2ccncc2)CCC3)cc1` [SKF-105942] as the molecule, how does the “%Inh” value read?
Answer: Its value is 0%.

Question: How did the “%Inh” value turn out when `Cc1cc(NCC(c2ccccc2)c2ccccc2)nc(NCc2ccc(C(F)(F)F)cc2)n1` [GW497681] was run?
Answer: The value was 0%.

Question: `Cl.NC(=O)c1cccc(Nc2nccc(Nc3ccc(Oc4cccc(Cl)c4)c(Cl)c3)n2)c1` [GW659008] was tested. Which “%Inh” value did it give?
Answer: Its value is 0%.

Question: Which “%Inh” value does the source give for `CC(C)(C)c1ccc(C(=O)Nc2cn3cc(Cl)ccc3n2)cc1` here?
Answer: The value was 0%.

Question: For `O=c1cc(N2CCOCC2)nc2n(Cc3cccc(Cl)c3Cl)ccn12` [GSK2286295], which “%Inh” value is on record?
Answer: The value was 5%.

Question: Which “%Inh” value does the source give for `CCCc1ccc(S(=O)(=O)NC2CCN(c3ccnc(Nc4ccc(F)cc4)n3)C2)cc1` (stereo not drawn) [GSK1379715] here?
Answer: The value was 0%.

Question: `O=S(=O)(c1ccc(-c2ccnc3[nH]ccc23)cc1)N1CCCC1` [GSK846226] was tested. Which “%Inh” value did it give?
Answer: The value was 1%.

Question: Which “%Inh” value does the source give for `COc1ccc(C2=C(Nc3cccc(C(=O)O)c3)C(=O)NC2=O)cc1` [SB-390765] here?
Answer: The value was 21%.
